Measurements reported in the supplement of paper PMC6135742.
“And” between values parts separate entries of the source, which are not always exact repeats. Equal entries are not always repeated. Structures can show the parent of a compound that is named as a salt. ± gives the standard deviation of the averaged measurements. In all, about 2,600 compounds were measured (“total cell number (DAPI+ nuclei) relative to DMSO vehicle control”: median about -1.4, lowest 2% from about -23 on). The list comes from a sample in which the lowest values are over-represented; it also holds similar structures and randomly drawn compounds.

Tested on: jimpy (Plp1 jimpy) mouse iPSC-derived oligodendrocyte progenitor cells
Experiment: total cell number (DAPI+ nuclei) relative to DMSO vehicle control (SDs above negative control mean); higher = more surviving cells
Details: 10 µM; 3 days

Row | SMILES | total cell number
1 | CC(C)(NS(=O)(=O)c1ccc(Oc2ccc(F)cc2)cc1)C(=O)NO | -2.86
2 | CC(N)(Cc1ccc(O)c(O)c1)C(=O)O (racemic) [(±)-3-(3,4-dihydroxyphenyl)-2-methyl-DL-alanine] | -2.34
3 | N=C(N)SCCN [2-(2-Aminoethyl)isothiourea dihydrobromide] | -2.29
4 | O=C(Nc1c[nH]nc1-c1nc2ccc(CN3CCOCC3)cc2[nH]1)NC1CC1 | -22.6
5 | CCCCNc1ncc(-c2ccc(CN3CCOCC3)cn2)c(NC2CCC(O)CC2)n1 (stereo not given) | -8.26
6 | O=C(NC1CCOCC1)c1ccc(-c2cc(-c3c[nH]nc3-c3ccccn3)ccn2)cc1 | -0.803
7 | O=C(O)Cn1nnc(-c2cc(N3CCC(Oc4cc(F)ccc4Br)CC3)no2)n1 | 3.6
8 | CC(C)N(CCCNC(=O)Nc1ccc(C(C)(C)C)cc1)C[C@H]1O[C@@H](n2cc(Br)c3c(N)ncnc32)[C@H](O)[C@@H]1O | -7.77
9 | CN(C)Cc1cccc(N/C(=C2\C(=O)Nc3cc(C(N)=O)ccc32)c2ccccc2)c1 | -14.3
10 | CCS(=O)(=O)Nc1ccc2c(c1)/C(=C(/Nc1ccc(CN3CCCCC3)cc1)c1ccccc1)C(=O)N2 [Hesperadin] | -17.7
11 | COC(=O)c1ccc2c(c1)NC(=O)/C2=C(\Nc1ccc(N(C)C(=O)CN2CCN(C)CC2)cc1)c1ccccc1 [Nintedanib (BIBF 1120)] | -23
12 | C[C@@H]1O[C@@H](OC[C@H]2O[C@@H](Oc3c(-c4ccc(O)c(O)c4)oc4cc(O)cc(O)c4c3=O)[C@H](O)[C@@H](O)[C@@H]2O)[C@H](O)[C@H](O)[C@H]1O [Rutin] | -0.749
13 | CCCNS(=O)(=O)Nc1ncnc(OCCOc2ncc(Br)cn2)c1-c1ccc(Br)cc1 [Macitentan] | -0.584
14 | CC(C)[C@H](NC(=O)c1ccc2ccccc2n1)C(=O)N[C@@H](CC(=O)O)C(=O)COc1c(F)cccc1F | 15.6
15 | CC(C)C[C@H](NC(=O)[C@H](Cc1ccccc1)NC(=O)c1cnccn1)B(O)O [Bortezomib (PS-341)] | -20.2
16 | CC(C)C[C@H](NC(=O)[C@@H](NC(=O)c1cccc(-c2ccccc2)n1)[C@@H](C)O)B(O)O | -22.6
17 | C=CC(N)CCC(=O)O (racemic) [(±)-gamma-Vinyl GABA] | -0.562
18 | COc1ccc(C2CC(=O)c3c(O)cc(OC4OC(COC5OC(C)C(O)C(O)C5O)C(O)C(O)C4O)cc3O2)cc1OC (stereo not given) [Methyl-Hesperidin] | -1.13
19 | NCC(O)c1ccc(O)c(O)c1 (racemic) [(±)-Norepinephrine (+)bitartrate] | 0.169
20 | Cc1nc(Nc2ncc(C(=O)Nc3c(C)cccc3Cl)s2)cc(N2CCN(CCO)CC2)n1 [Dasatinib] | -22.6
21 | COc1cccc(C(=O)NCCN2CCN(c3ccc(Cl)cc3)CC2)c1 | -2.1
22 | CNC(=O)c1ccc2cc([C@@]3(O)CCn4cncc43)ccc2c1 [TAK-700 (Orteronel)] | 0.9
23 | CC1(C)S[C@@H]2[C@H](NC(=O)C(C(=O)O)c3ccccc3)C(=O)N2[C@H]1C(=O)O (stereo not given in full) [Carbenicillin disodium] | 0.323
24 | O=C(Nc1ccc(-c2ccnc(Nc3ccc(N4CCOCC4)cc3)n2)cc1)C1CCCN1 (stereo not given) | -12.4

Row | SMILES | total cell number
25 | N#CCNC(=O)c1ccc(-c2ccnc(Nc3ccc(N4CCOCC4)cc3)n2)cc1 | -12.5
26 | Cc1nc(N)sc1-c1ccnc(Nc2ccc(N3CCOCC3)cc2)n1 | -22.6
27 | CC(C)OC(=O)C(C(=O)OC(C)C)=C1SC=CS1 [Malotilate] | 7.42
28 | COc1ccc(C2(CNC(=O)c3ccc(NC(=O)c4ccco4)cc3)CCOCC2)cc1 | -6.22
29 | CCc1cccc(CC)c1NC(=O)N1Cc2[nH]nc(NC(=O)c3ccc(N4CCN(C)CC4)cc3)c2C1 | -17.5
30 | CO[C@@H](C(=O)N1Cc2[nH]nc(NC(=O)c3ccc(N4CCN(C)CC4)cc3)c2C1)c1ccccc1 | -24.2
31 | Cc1cc2c(F)c(Oc3ncnn4cc(OC[C@@H](C)O)c(C)c34)ccc2[nH]1 | -1.9
32 | COc1cc2c(Oc3ccc4[nH]c(C)cc4c3F)ncnc2cc1OCCCN1CCCC1 [Cediranib (AZD2171)] | -26.9
33 | Cc1cc2c(F)c(Oc3ncnn4cc(OC[C@@H](C)OC(=O)[C@H](C)N)c(C)c34)ccc2[nH]1 | -4.11
34 | CN(C)C(=O)[C@H](O)[C@H](Cc1ccccc1)NC(=O)c1cc2cc(Cl)ccc2[nH]1 | 0.79 ± 0.2
35 | CCCC(CCC)C(=O)O[C@H]1C[C@H]2CC[C@@H](C1)[N+]2(C)C [Anisotropine methyl bromide] | 12.1
36 | CS(=O)(=O)N1CCN(Cc2cc3nc(-c4cccc5[nH]ncc45)nc(N4CCOCC4)c3s2)CC1 | -23.7
37 | COc1ccc(-c2nc(N3CCOCC3)c3sc(CN(C)c4ncc(C(=O)NO)cn4)cc3n2)cn1 | -10.4
38 | Cc1c(CN2CCN(C(=O)[C@H](C)O)CC2)sc2c(N3CCOCC3)nc(-c3cnc(N)nc3)nc12 | -11.4
39 | O=c1cc(-c2ccccc2)oc2cc(O)c(O)c(O)c12 [Baicalein] | -6.52
40 | CCCCOc1ccc(C(=O)Nc2ccc(F)cc2F)cc1 | 1.72
41 | CCCCCCCCCCCC1=C(O)C(=O)C=C(O)C1=O [Embelin] | 1
42 | COc1cc(Nc2ncc3c(n2)-c2ccc(Cl)cc2C(c2c(F)cccc2OC)=NC3)ccc1C(=O)O [Alisertib (MLN8237)] | -12.8
43 | Cc1ccc(-c2cc(C(F)(F)F)nn2-c2ccc(S(N)(=O)=O)cc2)cc1 [Celecoxib] | 0.578 ± 0.53
44 | NCC(=O)Nc1ccc(-n2nc(C(F)(F)F)cc2-c2ccc3c(ccc4ccccc43)c2)cc1 | -26.5
45 | NS(=O)(=O)c1ccc(-n2nc(C(F)(F)F)cc2-c2ccc(Cl)cc2)cc1 | 0.298
46 | CCCCc1nc2cc(/C=C/C(=O)NO)ccc2n1CCN(CC)CC [Pracinostat (SB939)] | -12.2
47 | CCN(CC)CCNC(=O)c1cc(S(C)(=O)=O)ccc1OC [Tiapride hydrochloride] | -1.15
48 | CCN(CC)CCNC(=O)c1c(C)[nH]c(/C=C2\C(=O)Nc3ccc(F)cc32)c1C [Sunitinib Malate] | -26.5

Row | SMILES | total cell number
49 | CCN(CC)CCNC(=O)c1c(C)[nH]c(/C=C2\C(=O)Nc3ccc(F)cc32)c1C [Sunitinib malate] | -11.2
50 | Cc1[nH]c(/C=C2\C(=O)Nc3ccccc32)c(C)c1CCC(=O)O [TSU-68 (SU6668, Orantinib)] | -0.233
51 | C[N+](C)(C)CC(O)CC(=O)[O-] (racemic) [DL-Carnitine HCl] | 2.24
52 | CC(=O)C(C)=O [2,3-Butanedione] | -1.17
53 | CC[C@H]1OC(=O)C[C@@H](O)[C@H](C)[C@@H](O[C@@H]2O[C@H](C)[C@@H](O)[C@H](N(C)C)[C@H]2O)[C@@H](CCN2C[C@H](C)C[C@H](C)C2)C[C@@H](C)C(=O)/C=C/C(C)=C/[C@@H]1CO[C@@H]1O[C@H](C)[C@@H](O)[C@@H](OC)[C@H]1OC [Tilmicosin] | -3.95
54 | COC1=CC(c2cc3ccccc3[nH]2)=N/C1=C\c1[nH]c(C)cc1C [Obatoclax Mesylate (GX15-070)] | -27.6
55 | Cc1cc(C)c(/C=C2\C(=O)Nc3ccccc32)[nH]1 [Semaxanib (SU5416)] | -1.49
56 | Cc1cc(C)c(/C=C2\C(=O)Nc3ccccc32)[nH]1 | -3.96
57 | C[C@H](NC(=O)Cc1cc(F)cc(F)c1)C(=O)N[C@@H]1C(=O)N(C)c2ccccc2-c2ccccc21 | -6.63
58 | NS(=O)(=O)c1nn2cc(-c3ccccc3)nc2s1 | -5.78
59 | CCCCCCCC/C=C\CCCCCCCC(=O)NCc1ccc(O)c(OC)c1 [Olvanil] | -4.4
60 | C[C@@H](N)[C@H]1CC[C@H](C(=O)Nc2ccncc2)CC1 | -1.42 and -2.14
61 | O=C(Nc1ccc2[nH]ncc2c1)C1CCC1 [Rhodblock 6] | -2.58
62 | Cc1cc(Nc2cc(N3CCN(C)CC3)nc(Sc3ccc(NC(=O)C4CC4)cc3)n2)n[nH]1 [VX-680 (Tozasertib, MK-0457)] | -24
63 | Cc1cc(Nc2cc(N3CCN(C)CC3)nc(/C=C/c3ccccc3)n2)n[nH]1 | -26.3
64 | Fc1ccc(C(OCCCc2cnc[nH]2)c2ccc(F)cc2)cc1 | -1.91
65 | CC(C)NCC(O)c1ccc(NS(C)(=O)=O)cc1 (racemic) [(±)-Sotalol hydrochloride] | -1.64
66 | COCCNC(=O)COc1ccc(OCCNC[C@H](O)COc2ccccc2)cc1 [ZD 7114 hydrochloride] | -0.987
67 | CCCC(=O)O[C@]1(C(=O)COC(C)=O)CC[C@H]2[C@@H]3C[C@H](F)C4=CC(=O)C=C[C@]4(C)[C@@]3(F)[C@@H](O)C[C@@]21C [Difluprednate] | 4.34
68 | COc1cc(N2CCN(C)CC2)ccc1Nc1nccc(-c2cn(C)c3cnccc23)n1 | -15.9
69 | O=C(O)Cc1ccc(O)c(O)c1 [3,4-Dihydroxyphenylacetic acid] | -1.97
70 | Nc1nc(Cl)nc2c1ncn2[C@@H]1O[C@H](CO)[C@@H](O)[C@@H]1F [Clofarabine] | -21.2
71 | Nc1nc(Cl)nc2c1ncn2[C@H]1C[C@H](O)[C@@H](CO)O1 [Cladribine] | -22.8
72 | Nc1nc(Cl)nc2c1ncn2[C@@H]1O[C@H](CO)[C@@H](O)[C@H]1O [2-Chloroadenosine] | -3.18

Row | SMILES | total cell number
73 | c1cnc2cc3c(cc2n1)[C@@H]1CNC[C@H]3C1 [Varenicline Tartrate] | 1.55
74 | c1cnc2cc3c(cc2n1)[C@@H]1CNC[C@H]3C1 [Varenicline tartrate] | -2.7
75 | O=C(O)C1(C(=O)O)CCC1.[NH2-].[NH2-].[Pt+2] [Carboplatin] | -4.56 ± 1.4
76 | CSc1nc(N)c2ncn([C@@H]3O[C@H](COP(=O)(O)OP(=O)(O)OP(=O)(O)O)[C@H](O)C3O)c2n1 (stereo not given in full) [2-Methylthioadenosine triphosphate tetrasodium] | 1.81
77 | Nc1ncnc2c1c(-c1cccc(OCc3ccccc3)c1)cn2C1CC(CN2CCCC2)C1 (stereo not given) | -25.8
78 | Nc1ncnc2c1c(-c1ccc(Oc3ccccc3)cc1)cn2C1CCCC1 | -5.56
79 | C=CC(=O)N1CCC[C@@H](n2nc(-c3ccc(Oc4ccccc4)cc3)c3c(N)ncnc32)C1 | -8.95
80 | O=C(Nc1ccccc1C(=O)NC1CCCCNC1=O)c1cc2ccccc2s1 (stereo not given) | -0.315
81 | COC(=O)N[C@H](C(=O)N1CCC[C@H]1c1ncc(-c2ccc(-c3ccc(-c4cnc([C@@H]5CCCN5C(=O)[C@@H](NC(=O)OC)C(C)C)[nH]4)cc3)cc2)[nH]1)C(C)C | -5.73
82 | COc1cccc2c1[C@@H]1CN(CCCCn3c(=O)[nH]c4c(sc5ncc(-c6ccccc6)nc54)c3=O)C[C@@H]1CO2 [Fiduxosin hydrochloride] | -6.17
83 | Cc1nc(C(=O)NCC(=O)O)c(O)c2ccc(Oc3ccccc3)cc12 | 3.22
84 | CC(C)c1cc(C(=O)N2Cc3ccc(CN4CCN(C)CC4)cc3C2)c(O)cc1O | -25.7
85 | C[C@@H](Oc1cc(-n2cnc3ccc(CN4CCN(C)CC4)cc32)sc1C(N)=O)c1ccccc1C(F)(F)F | -14.7
86 | Nc1ncnc2c1ncn2[C@@H]1O[C@H](COP(=O)(O)OP(=O)(O)OP(=O)(O)OP(=O)(O)OC[C@@H]2O[C@H](n3cnc4c(N)ncnc43)C(O)[C@@H]2O)[C@H](O)C1O (stereo not given in full) [P1,P4-Di(adenosine-5')tetraphosphate triammonium] | -0.947
87 | Nc1c(S(=O)(=O)O)cc(Nc2ccc(Nc3nc(Cl)nc(Nc4cccc(S(=O)(=O)O)c4)n3)c(S(=O)(=O)O)c2)c2c1C(=O)c1ccccc1C2=O [Reactive Blue 2] | -0.98
88 | C[C@@H]1O[C@@H](O[C@H]2[C@H](Oc3cc(O)c(C(=O)CCc4ccc(O)cc4)c(O)c3)O[C@H](CO)[C@@H](O)[C@@H]2O)[C@H](O)[C@H](O)[C@H]1O [Naringin Dihydrochalcone] | -0.984
89 | Cc1nc2c([nH]1)c(=O)n(C)c(=O)n2Cc1ccco1 [Furafylline] | -0.322
90 | O=C(Nc1cccc(Nc2ncc(Br)c(NCCc3cnc[nH]3)n2)c1)N1CCCC1 | -24.3
91 | C=CC(=O)Nc1cccc(Nc2nc(Nc3ccc(OCCOC)cc3)ncc2F)c1 | -15.3
92 | Cc1cnc(Nc2ccc(OCCN3CCCC3)cc2)nc1Nc1cccc(S(=O)(=O)NC(C)(C)C)c1 | -12.3
93 | O=C(NCCCNc1nc(Nc2cccc(NC(=O)N3CCCC3)c2)ncc1I)c1cccs1 | -23.5
94 | NC[C@@H]1O[C@H](c2ccccc2)Cc2c1ccc(O)c2O | -2.54
95 | CCCCCCCCCCCCc1ccc(S(=O)(=O)Nc2nncs2)cc1 | 1.21
